Potency and affinity values are given separately. Inconclusive results are not listed. A call without a number means that no potency is given here. Active and inactive are the calls of the source.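 How the source made its calls: active means compound lowering viability with a fitted half-effect dose within twice the top dose in every timed run; inconclusive means timed runs disagree on the call; inactive means inactive in every run, including a rising signal.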

Outcome data for two compounds are collected here from PubChem BioAssay AID720604 (Broad Institute, 2013).

This test can be described thus: cytotoxicity in primary human umbilical endothelium – cell-based, CellTiter-Glo ATP luminescence, 8/24/48 h, dry powder, cytotoxicity control for HRAS target identification, dose response (AID 720604). To be noted: HUVEC viability, 8-48 h; series mostly up to 35 µM. (In ATP-based viability assays light output follows the ATP content of the culture.)

For `Cc1onc(C(=O)N2CCN(C(c3ccncc3)c3ccncc3)CC2)c1[N+](=O)[O-]`, the compound was called inactive. With `Cc1onc(C(=O)N2CCN(C(c3ccc(Cl)cc3)c3ccc(Cl)cc3)CC2)c1[N+](=O)[O-]`, the result was inactive.
